# Screens as filed in PubChem.
# The list is not random: actives were taken first. Their share in the collection is about 14%.
# Lassa entry inh – qHTS for Inhibitors of binding or entry into cells for Lassa Virus | Potency, µM (series often up to 37.9 µM), hits mostly inhibitors | Lassa virus pseudotype entry inhibition, cell reporter | 300,000 tested, 1.2% active | AID 540256, 2011; calls by dose curve; tested in HEK293 cells; also: nearly all actives have a fitted effect of over 50% in size
# HCV inhibitor – qHTS Assay for Inhibitors of Hepatitis C Virus (HCV); Huh7.5.1 HCVcc-Cre infection, luciferase reporter, 44 h; Potency, µM (titrated, usually from 41.8 µM), most hits filed as inhibitors; 340,000 tested, 3.4% active; AID 651820, 2012
#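 1,000 cells/well; 4 h culture; + compound; + HCVcc-Cre (~0.5 moi); 44 h; luciferase substrate, RT 15 min; read 15 sec.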
# MARV entry inh – qHTS for inhibitors of binding or entry into cells for Marburg Virus; Potency, µM (top dose mostly 37.8 µM), hits mostly inhibitors; Marburg virus pseudotyped entry inhibition, cell reporter; AID 540276, 2011; 300,000 tested, 1.8% active; calls by dose curve; tested in HEK293 cells
# HCMV antiviral – qHTS Assay for inhibitors of the human cytomegalovirus (HCMV). AID 1259415, 2018. 410,000 tested, 4.5% active. HFF cells, HCMV-luciferase reporter, 72 h; active compounds read low. activity change, negative = inhibition, % at 57.5 µM; in the data active = activity change below about -60%; inconclusive = no clear call, values can overlap the other calls; inactive = above about -39%
#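 HFF cells seeded 16 h at 37C, treated with compounds, infected with luciferase-reporter HCMV at MOI 1 PFU/cell; luciferase read at 72 h post infection, normalized to buffer-only and Salinomycin controls.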
# Pf growth 96h – Primary qHTS for delayed death inhibitors of the malarial parasite plastid, 96 hour incubation; P. falciparum luciferase reporter growth, 96 h; Potency, µM (top dose mostly 28.7 µM), hits mostly inhibitors; 320,000 tested, 6.9% active
#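 Two parasite generations (96 h, 37 C, 5% CO2) of compound exposure in infected erythrocytes (0.05% parasitemia, 2% hematocrit). Luciferase-reporter P. falciparum; decreased luminescence indicates inhibited growth, aimed at apicoplast-acting delayed death.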
# Pf growth 48h – Primary qHTS for delayed death inhibitors of the malarial parasite plastid, 48 hour incubation | P. falciparum luciferase growth in erythrocytes, 48 h | Potency, µM (doses to about 28.7 µM), hits mostly inhibitors | 310,000 tested, 5.9% active | AID 504832, 2011
#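 Luminescence readout; reporter = integrated firefly luciferase in P. falciparum. RBC culture at 2% hematocrit, 0.1% parasitemia final, 37 C/5% CO2; decreased signal taken as growth inhibition.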
# Hits are given with their value; i = inactive; ? = inconclusive; nt = not tested or not shown. Unless noted, calls follow the shape of the dose curve; as a rule, active = well fitted inhibition curve with a large enough effect; inconclusive = small, poorly fitted or top-dose-only effect, or another doubt; inactive = no such curve, though single readings can be large or run the other way.
SMILES,Lassa entry inh,HCV inhibitor,MARV entry inh,HCMV antiviral,Pf growth 96h,Pf growth 48h
Cc1c(C(=O)c2ccc(F)cc2)c2ccccn2c1CCc1ccccn1,i,?,?,i,4.1µM,i
CCc1ccc(CNC(=O)c2cccc(-n3c(C)nc4cccnc43)c2)cc1,i,nt,nt,i,nt,nt
Cc1ccc(Oc2ccc(NC(=O)Cn3ccsc3=N)cc2)cc1,i,?,?,i,nt,10µM
CCOC(=O)CSc1nc2ccc(NC(=O)COc3ccc(F)cc3)cc2s1,i,nt,i,i,nt,nt
N=c1sccn1CC(=O)Nc1cccc(S(=O)(=O)N2CCCCCC2)c1,i,10µM,?,i,?,i
CCN(CC)C(=O)CSc1nc2c(sc(=S)n2-c2ccccc2)c(=O)n1-c1ccc(OC)c(OC)c1,nt,?,nt,-68,i,4.7µM
CC(=O)N1c2ccc(S(=O)(=O)N3CCC(C(=O)Nc4cccc(Cl)c4C)CC3)cc2CC1C (centres undefined),i,nt,nt,i,nt,nt
CCn1cc2nc(SCc3cc(C)ccc3C)n(CCc3ccccc3)c(=O)c2n1,4µM,nt,nt,-86,nt,nt
COc1ccccc1-n1c(SCC(=O)O)nc2c(sc(=S)n2-c2ccc(Cl)c(C)c2)c1=O,nt,i,nt,i,i,?
CC12CCC(=O)C=C1CCC1C2CCC2(C)C(O)CCC12 (centres undefined),nt,i,nt,i,i,i
CCn1c(=O)n(CC)c2cc([N+](=O)[O-])c(N3CCNCC3)cc21,i,?,i,i,5.9µM,i
Cc1ccccc1N=C(NOCc1ccc(Cl)cc1Cl)c1nonc1N,i,?,?,i,12µM,nt
CN(C)CCN1CCN(C2CN(Cc3cn(Cc4ccccc4C(F)(F)F)nn3)S(=O)(=O)C2)CC1 (centres undefined),nt,nt,nt,i,nt,nt
CCOc1cc(CNC(=O)c2ccc(NC(=O)c3nsc4ccccc34)cc2)ccc1OC,i,nt,nt,i,nt,nt
COc1ccc(C(=O)NCC(c2cccs2)S(=O)(=O)c2cccs2)cc1 (centres undefined),i,nt,nt,i,nt,nt
Cc1ccc(S(=O)(=O)c2ccc([N+](=O)[O-])o2)cc1,?,3.5µM,7.9µM,i,nt,nt
COc1ccc(-c2sc3cc4c(cc3c2C#CC2(O)CCCCC2)OCO4)cc1,nt,1.6µM,nt,i,?,?
COC(=O)C1=C(c2cc3ccccc3s2)C[C@@H]2CC[C@H]1N2C(=O)NC1CC1,nt,?,nt,-63,nt,nt
C=CCNc1nc(N2CCCC2)nc2ccccc12,i,15.8µM,?,i,nt,5.22µM
CCOc1ccc(C2NC(=O)c3n[nH]c(C)c32)cc1 (centres undefined),nt,i,nt,i,?,nt
O=C(NCCc1ccccc1)c1ccc2c(c1)N(Cc1ccc(Cl)cc1)C(=O)CS2,?,nt,?,i,nt,nt
O=C(CF)NC(NC(=S)Nc1cccc([N+](=O)[O-])c1)C(Cl)(Cl)Cl (centres undefined),i,i,i,-70,i,i
Cc1cc(=O)oc(C)c1C(=O)Nc1ccc2nsnc2c1,i,i,i,i,nt,i
N#CCCn1cc(C(=O)Nc2ccc(F)cc2)c(-c2ccccc2)n1,nt,i,nt,i,i,i
COc1ccc(CN(C)c2ccc(S(=O)(=O)N3CCN(C)CC3)cc2[N+](=O)[O-])cc1OC,?,0.56µM,?,-86,15µM,12µM
SMILES,Lassa entry inh,HCV inhibitor,MARV entry inh,HCMV antiviral,Pf growth 96h,Pf growth 48h
CCCOc1ccccc1C(=O)Nc1ccc(S(=O)(=O)N2CCN(C)CC2)cc1,nt,22µM,nt,i,i,?
Cc1cccc(CSc2ccc3nnc(-c4ccccn4)n3n2)c1,i,i,?,i,?,3.7µM
COC(=O)C1=C(c2cc3ccccc3s2)C[C@@H]2CC[C@H]1N2C(=O)NCc1ccc(C(F)(F)F)cc1,nt,11µM,nt,i,nt,nt
CC(C)C[C@H](NC(=O)c1[nH]cnc1C(=O)Nc1ccccc1)C(=O)OC(C)(C)C,nt,i,nt,-102,?,13µM
O=C(NNC1=Nc2cccc3cccc1c23)c1ccc(Br)cc1,i,?,?,-62,i,12µM
O=c1c2c(-c3cccs3)csc2ncn1-c1ccccc1,i,?,i,i,12µM,i
CCOC(=O)c1scc(-c2ccccc2)c1S(=O)(=O)Nc1ccccc1OC,i,nt,nt,i,nt,nt
CC(=O)NCc1ccc(C(=O)CSc2nnc(C3CC3)n2C2CC2)cc1,nt,i,nt,i,i,i
O=C1NC[C@@H](CCCCN2C[C@H](Cc3ccc(O)cc3)N(CCc3ccccc3)C(=O)C2=O)N(CCc2ccccc2)C1=O,nt,nt,nt,i,nt,nt
Cc1csc2ncnc(NNC(=O)c3ccc(Cl)cc3)c12,?,7.9µM,?,i,?,i
CC(=O)SC1CC2=CC(=O)CC[C@]2(C)C2CC[C@@]3(C)C(CC[C@@]34CCC(=O)O4)C12 (some centres undefined),?,nt,i,nt,nt,nt
CCC1CCCCN1CC(=O)c1c(C)[nH]c2cc(C)ccc12 (centres undefined),i,i,i,i,i,i
N#CC(c1ccc(Cl)cc1)c1ccc2c(C(F)(F)F)cc(C(F)(F)F)nc2n1 (centres undefined),2.8µM,?,3.2µM,-106,2.6µM,nt
O=C(CNC(=O)c1cccs1)c1ccc(Cl)cc1,i,i,?,i,?,i
CCCC1=[N+](CC)CCn2c(C)ccc21,i,i,i,i,i,4.7µM
